Reference: PubChem BioAssay AID588763 (NMMLSC, 2011)
Measured potencies and affinities stand elsewhere. Calls of active or inactive are those of the source. No rule for the calls is given here.

target: Beta-2 adrenergic receptor (Homo sapiens) (UniProt P07550); assay: ADRB2 activation measured by internalization – cell-based, FAP fluorogen, flow cytometry, cherry pick 1, dose response (AID 588763); conditions: AM2.2-beta2AR cells, 90 min; series mostly up to 33 µM
Sequence (P07550 whole entry, looked up): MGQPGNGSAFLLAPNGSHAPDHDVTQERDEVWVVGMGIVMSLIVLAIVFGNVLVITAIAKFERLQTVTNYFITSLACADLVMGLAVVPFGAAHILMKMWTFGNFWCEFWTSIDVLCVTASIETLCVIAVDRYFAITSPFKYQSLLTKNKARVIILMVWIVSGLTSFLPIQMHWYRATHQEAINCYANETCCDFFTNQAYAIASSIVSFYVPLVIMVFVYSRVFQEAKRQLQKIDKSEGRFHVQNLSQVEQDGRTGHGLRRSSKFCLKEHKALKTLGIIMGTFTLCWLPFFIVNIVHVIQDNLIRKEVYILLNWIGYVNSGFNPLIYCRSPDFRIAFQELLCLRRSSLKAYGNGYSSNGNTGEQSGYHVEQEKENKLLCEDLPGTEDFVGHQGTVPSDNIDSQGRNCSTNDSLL

outcome, inactive:
CC1=NN(C(N)=S)C(=O)C1N=Nc1ccc(F)cc1 (stereo not drawn)
COc1ccc(-n2nc3c(N4CCC(C(=O)NCc5cccc(C)c5)CC4)nnc(C)c3c2C)cc1
O=C(COc1ccc(S(=O)(=O)N2CCOCC2)cc1)Nc1ccccc1F
CCCCn1c(=N)n(CC(=O)c2ccc(Br)s2)c2ccccc21
CCOc1ccc(NC(=O)Cn2nnc(-c3ccccc3NC(=O)C3CC3)n2)cc1
Cc1cc(S(=O)(=O)N2CCCCC2)ccc1OCC(=O)Nc1ccccc1
Cc1cccc(CN2CCC(Oc3ccc(C(=O)N4CCCCC4)cc3)CC2)c1
CCOc1ccccc1CNC(=O)C1CCN(c2nnc(C)c3c(C)n(-c4ccc(C)cc4)nc23)CC1
COc1ccc(NC(=O)Cn2nnc(-c3ccccc3NC(=O)C3CC3)n2)cc1
CCOC(=O)c1ccc(N=c2sc(C(=O)OC)cc(=O)n2-c2ccc(C(=O)OCC)cc2)cc1
COc1ccccc1C(=O)Nc1ccc(S(=O)(=O)N2CCCCC2c2cccnc2)cc1 (stereo not drawn)
O=C(Nc1ccc(-c2cccc(F)c2)cc1)C1CCCN(Cc2ccccn2)C1 (stereo not drawn)
CCOC(=O)C1CCN(C(=O)COC(=O)c2ccccc2C(=O)c2ccc(Cl)cc2)CC1
CSc1nc(SCCO)c2sc3nc(-c4ccco4)c4c(c3c2n1)CC(C)(C)OC4
O=C(CN1CCOCC1)N1CCN(c2nnc(-c3ccccc3)c3ccccc23)CC1
O=C(Nc1ccc2nc(-c3cccs3)c(-c3cccs3)nc2c1)N1CCOCC1
Cc1ccc(OCc2cc(C(=O)NCc3cc(F)ccc3C)no2)cn1
COc1ccc(NC(=O)Cn2nnc(-c3ccc(CN4CCOCC4)cc3)n2)c(OC)c1
O=C(c1ccc(-c2nnc(Nc3ccccc3)c3ccccc23)cc1)N1C[C@H]2C[C@H](C1)c1cccc(=O)n1C2
O=C(COc1ccc(S(=O)(=O)N2CCOCC2)cc1)Nc1ccc2c(c1)OCCO2
COc1ccc(OC)c(S(=O)(=O)N(C)CC(=O)N2CCN(c3ccc(F)cc3)CC2)c1
COc1ccc(NC(=O)c2cccc(N3C(=O)c4cccc([N+](=O)[O-])c4C3=O)c2)cc1
CN(C)c1ccc(-c2nnn(CC(=O)Nc3ccccc3N3CCOCC3)n2)cc1
COC(=O)c1ccccc1NC(=O)Cn1nnc(-c2ccc(OC)cc2)n1
N=c1n(CC(=O)c2ccc([N+](=O)[O-])cc2)c2ccccc2n1Cc1ccccc1
COc1ccc(Cl)cc1NC(=O)COc1ccc(S(=O)(=O)N2CCOCC2)cc1C
Cc1ccc(C(=O)c2cc([N+](=O)[O-])ccc2N2CCCCC2)c(C)c1
c1ccc(-c2nnc(SCc3nc4ccccc4[nH]3)n2Cc2ccco2)cc1
CCOc1cccc(CN2CCC(Oc3ccc(C(=O)N4CCCC4)cc3)CC2)c1
CN(C)S(=O)(=O)c1cccc(NC(=O)c2ccc(N3CCOCC3)c([N+](=O)[O-])c2)c1
Cc1ccc(-c2nc(NC(=O)c3cc(C(C)(C)C)nn3C)sc2C)cc1Cl
CCC(NC(=O)c1cc(COc2ccc(C)nc2)on1)c1ccc(C)cc1 (stereo not drawn)
COc1ccc(-c2nc(NC(=O)c3cc(C(C)(C)C)nn3C)sc2C)cc1
